# Assay results as given in paper PMC5540273 (PLoS ONE, 2017).
# Several values for one entry are separate records, joined by “and”; a condition that tells them apart may be missing. Equal entries are not always repeated. Where two headings read alike, the source gives them in different places.
# Experiments:
# PRKCD = conditions: concentration: 1 μM, replicates: in singlicate, n = 1
# PRKCE = conditions: concentration: 1 μM, replicates: in singlicate, n = 1
# PRKCH = conditions: concentration: 1 μM, replicates: in singlicate, n = 1
# PRKCI = conditions: concentration: 1 μM, replicates: in singlicate, n = 1
# PRKCQ = conditions: concentration: 1 μM, replicates: in singlicate; n = 1
# PRKD1 = conditions: concentration: 1 μM, replicates: in singlicate, n = 1
# PRKD2 = conditions: concentration: 1 μM, replicates: in singlicate, n = 1
# PRKD3 = conditions: concentration: 1 μM, replicates: in singlicate, n = 1
# PRKG1 = conditions: concentration: 1 μM, replicates: in singlicate, n = 1
# PRKG2 = conditions: concentration: 1 μM, replicates: in singlicate, n = 1
# 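Further: KINOMEscan kinase panel screen.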
SMILES,%Inh (PRKCD) [%],%Inh (PRKCE) [%],%Inh (PRKCH) [%],%Inh (PRKCI) [%],%Inh (PRKCQ) [%],%Inh (PRKD1) [%],%Inh (PRKD2) [%],%Inh (PRKD3) [%],%Inh (PRKG1) [%],%Inh (PRKG2) [%],%Inh (PRKCD; 1 µM),%Inh (PRKCE; 1 µM),%Inh (PRKCH; 1 µM),%Inh (PRKCI; 1 µM),%Inh (PRKD1; 1 µM),%Inh (PRKD2; 1 µM),%Inh (PRKD3; 1 µM),%Inh (PRKG1; 1 µM),%Inh (PRKG2; 1 µM)
COc1ccc(Nc2nccc(N3CCC(NC(=O)c4cccc(NC(C)=O)c4)C3)n2)cc1 (centres unmarked) [GSK1379732],8,16,17,5,25,13,20,11,2,11,,,,,,,,,
C[C@@H]1CCN(C(=O)CO)C[C@@H]1N(C)c1ncnc2[nH]ccc12,22,54,0,0,0,17,6,7,95.3,0,,,,,,,,,
Nc1nc(-c2ccc3c(N)n[nH]c3c2)cc(N2CCCCC2)n1 [GSK2228768],0,0,0,6,17,0,4,6,0,8,,,,,,,,,
Clc1ccc(-c2cc(-c3c[nH]nc3-c3ccccn3)ccn2)cc1 [GW681251],0,26,4,0,0,56,31,25,0,10,,,,,,,,,
CCCc1ccc(S(=O)(=O)NC2CCN(c3ccnc(Nc4ccc(OC)cc4)n3)C2)cc1 (centres unmarked) [GSK1379737],0,9,0,11,0,0,3,9,0,0,,,,,,,,,
O=C(NCCCN1CCCC1=O)c1cnc(NCc2cc(Cl)ccc2Cl)nc1NC1CCNCC1,13,40,0,0,0,3,0,29,0,0,,,,,,,,,
CS(=O)(=O)CCNCc1nc(-c2ccc3ncnc(Nc4ccc(OCc5cccc(F)c5)c(Cl)c4)c3c2)cs1.Cl [GW583340],0,0,0,13,0,0,2,3,0,0,,,,,,,,,
COc1ccc(-c2nc3n(c2-c2ccncc2)CCC3)cc1 [SKF-104493],,,,,0,,,,,,0% and 8%,45% and 8%,6% and 7%,0% and 50%,0% and 3%,2% and 16%,0% and 27%,32% and 7%,1% and 18%
Cc1cccc(-c2nc(Nc3ccc4[nH]nnc4c3)c3ccccc3n2)n1 [GW867587],0,7,0,0,0,94.2,98.1,66,0,0,,,,,,,,,
Cl.c1ccc(Cn2ccc3cc(Nc4ncnc5ccccc45)ccc32)cc1 [GW275568],0,8,0,31,11,0,18,13,0,28,,,,,,,,,
CCC(CC)(CC)n1cnc2c(N)ncnc21 [SKF-97620],8,47,20,16,0,0,8,0,14,3,,,,,,,,,
Nc1nc(-c2ccc3c(N)n[nH]c3c2)cc(N2CCC[C@@H](C(=O)Nc3ccccc3)C2)n1.O=C(O)C(F)(F)F.O=C(O)C(F)(F)F [GSK2288359],0,0,0,12,7,0,1,5,13,29,,,,,,,,,
Clc1cccc(-c2nc(Nc3ccncc3)c3ccccc3n2)c1 [GW873004],24,16,50,17,0,47,45,44,16,7,,,,,,,,,
CSc1nn2c(=O)cc(N3CCOCC3)nc2n1Cc1cccc(Cl)c1Cl [GSK2347225],5,6,23,27,0,0,8,0,25,0,,,,,,,,,
CS(=O)(=O)CCNCc1ccc(-c2ccc3ncnc(Nc4ccc(OCc5ccccc5)c(Cl)c4)c3c2)o1.Cl [GW574783],0,10,27,13,20,4,12,0,0,0,,,,,,,,,
Cl.Cl.c1ccc(-c2cc3ccncc3cc2OC2CCNCC2)cc1 [GSK1122999],33,82,86,21,21,15,7,0,0,0,,,,,,,,,
Nc1nc(-c2cccnc2)c(-c2ccnc3ccccc23)s1 [GW684083],0,0,31,21,4,24,34,0,0,0,,,,,,,,,
